The record followed here is PubChem BioAssay AID624296 (National Center for Advancing Translational Sciences (NCATS), 2012).

In all, about 350,000 compounds went through this assay and about 9,900 (2.8%) were called active. Where a call stands in place of a potency, no number is given. Not shown: some 15% with an inconclusive outcome. Calls follow the shape of the dose curve; as a rule, active = well fitted activation curve with a large enough effect; inconclusive = small, poorly fitted or top-dose-only effect; inactive = no such curve, though single readings can be large or run the other way. For the sample, actives were picked, then their nearest neighbours and some compounds at random.
Potency is read from the fitted curve at half-maximal effect.

This assay can be described thus: A quantitative high throughput screen for small molecules that induce DNA re-replication in MCF 10a normal breast cells. Also: nearly all actives have a fitted effect of over 50% in size. As to conditions: MCF 10A DNA re-replication, Hoechst nuclear intensity, 48 h; series mostly up to 46.1 µM.
`CC1CN(Cc2ccccc2)C(=S)NC1=O` (configuration not stated): the Potency entry is “inactive”. The result for `CCN(/N=C/c1ccccc1)c1cc(=O)n(C)c(=O)[nH]1` reads “inactive”; that for `CC(Sc1nnc(C2CC2)n1C1CC1)C(=O)Nc1ccc(C(N)=O)cc1` (configuration not stated), “inactive”; that for `O=C1C=C(c2ccnc3cc(Cl)ccc23)C[C@@H](c2ccc3c(c2)OCO3)C1`, “inactive”. On to `COc1ccc(C(=O)NN(C)c2nc(-c3ccccc3)cc(C)c2S(C)(=O)=O)cc1`, for which the Potency entry was “inactive”. The result for `COc1ccccc1-n1nnnc1SCC(=O)NC(=O)Cc1ccccc1` reads “inactive”; that for `CCCCCOc1ccc(CSC2=NCCN2)cc1[N+](=O)[O-]`, 20.6 µM (active). For the compound `CCOC(=O)c1c(C)[nH]c(C)c1S(=O)(=O)N(C)CC(=O)Nc1ccccc1C`, the Potency entry is “inactive”. The result for `CC(C)CC(=O)Nc1ccc(Cc2ccncc2)cc1` reads “inactive”. To `OCc1nc(CO)n(Cc2ccccc2)n1` belongs “inactive”; to `O=C(Nc1nnc(SCc2ccc(Cl)cc2Cl)s1)C1COc2ccccc2O1` (configuration not stated), 18.4 µM (active). Turning to `O=C(NCc1ccncc1)C(=O)NCC1OCCN1S(=O)(=O)c1ccc(Br)cc1` (configuration not stated), the Potency is 18.4 µM (active).

In the case of `O=C(O)CC1=C(Nc2ccccc2)C(=O)N(c2ccccc2)C1c1ccc(Cl)cc1` (configuration not stated), the Potency entry was “inactive”. The result for `Cn1cc(CCC(=O)NCc2ccc3c(c2)OCO3)c2ccccc21` reads “inactive”; that for `Cc1ccccc1-c1nc(C#N)c(NCc2ccco2)o1`, “inactive”. To `COc1cc2[nH]c(O)c(C=O)c2cc1OC` belongs “inactive”; to `COc1ccc(-c2nn(-c3ccccc3)cc2/C=N/Nc2ccccn2)cc1OC`, 23.1 µM (active). The result for `Cc1ccsc1C(=O)OCC(=O)NCCc1ccccc1` reads “inactive”; that for `NC(=O)C1(Nc2ccc([N+](=O)[O-])cc2)CCCC1`, “inactive”; that for `COc1cc(/C=N/NC(=O)c2cc(-c3ccccc3C)nc3ccccc23)cc(OC)c1O`, “inactive”.

As to `Fc1ccccc1COc1cccc2cccnc12`, the Potency entry was “inactive”. As for `Cc1cc(C(=O)COc2ccccc2Cl)c(C)n1C1CC1`, the Potency entry is “inactive”. To `Cc1cccc(NC(=O)c2cccc(C(F)(F)F)c2)c1` belongs “inactive”; to `CC1CCN(c2ccc(C(=O)NCc3ccc4c(c3)OCO4)cc2[N+](=O)[O-])CC1`, “inactive”. For the compound `Cc1ccc(NC(=O)NC2CCCCC2)cc1S(=O)(=O)N1CCOCC1`, the Potency result was “inactive”. The result for `COc1ccc(C(=O)Nc2ccc(C3(C#N)CCCC3)cc2)cc1OC` reads 20.6 µM (active); that for `COCCNC(=O)c1ccc2nc(Cc3ccc(OC)c(OC)c3)oc2c1`, 3.26 µM (active). The result for `COc1cc(/C=N\Nc2nc(-c3cccs3)c(NC(C)=O)s2)ccc1O` reads “inactive”; that for `O=C(C(Cl)Cl)N1CCN(c2ccccn2)CC1`, “inactive”; that for `CC(OC(=O)c1cc2ccccc2o1)C(=O)Nc1ccc(N2CCOCC2)cc1` (configuration not stated), “inactive”.

With `Cc1ccc2c(O)c(Cc3ccccc3)c(=O)[nH]c2n1`, the Potency result was “inactive”.

Regarding `Cc1onc(-c2c(F)cccc2Cl)c1C(=O)N(C)CC(=O)Nc1cccc(F)c1`, the Potency entry is “inactive”. To `CCOC(=O)C1CCCN(C(=O)C2CCN(S(=O)(=O)c3ccc(Cl)c(C(F)(F)F)c3)CC2)C1` (configuration not stated) belongs “inactive”; to `CCCOC(=O)c1[nH]c2c(c1C)C(=O)CC(c1cccs1)C2` (configuration not stated), 0.206 µM (active); to `Cc1ccc(S(=O)(=O)N2CCN(c3ncnc4ccccc34)CC2)cc1`, “inactive”. To `CCCCC[C@@H]1C=C(C(=O)O)[C@H](c2ccc(C#N)cc2)N1S(=O)(=O)c1ccc(C)cc1` belongs “inactive”. The result for `O=C(NC1CCCCC1)c1cc([N+](=O)[O-])ccc1N1CCOCC1` reads “inactive”; that for `CCc1nc(C)cn1S(=O)(=O)c1cc([N+](=O)[O-])ccc1Cl`, 6.51 µM (active); that for `COC(=O)COc1cccc2c(=O)n(CC(=O)NCCc3ccc(OC)c(OC)c3)ccc12`, “inactive”. Regarding `O=c1ccc(S(=O)(=O)N2CCCC2)cn1Cc1nc(-c2ccccc2)no1`, the Potency entry was “inactive”. The result for `CC(C)(C)OC(=O)NCCCCCNC(=O)c1[nH]cnc1C(=O)Nc1nccs1` reads “inactive”; that for `CCn1c(=O)cc(SCC(=O)NCCC2=CCCCC2)c2ccccc21`, “inactive”; that for `CCOC(=O)c1c(C)oc2cc(Sc3ccccc3)c(O)c(O)c12`, “inactive”. To `CCC(=O)N1CCN(c2ccccc2NC(=O)COc2cccc(C)c2C)CC1` belongs “inactive”; to `C/C(=C\C(=O)c1cccnc1)Nc1ccc(C)c(C)c1`, “inactive”. For `NC1=NOC(=O)C1C1CCCCC1` (configuration not stated), the Potency entry is “inactive”. The result for `CCC(C)C1(C2CCCC2)NC(=O)NC1=O` (configuration not stated) reads “inactive”; that for `COC(C[C@@H]1O[C@@H]1C(=O)[C@H](C)OCc1ccccc1)OC`, “inactive”; that for `Cn1c(C(=O)NCCc2ccsc2)cc2c(=O)n(C)c3ccccc3c21`, “inactive”. The result for `COc1ccccc1-n1nnnc1S(=O)(=O)Cc1ccc(Cl)cc1` reads 16.4 µM (active).

As for `O=C1c2ccccc2[C@@H]2C[C@@H](O)[C@H](Nc3ccccc3Cl)CCN12`, the Potency result was “inactive”. Turning to `Cc1nc(SCc2ccc(F)cc2)c([N+](=O)[O-])[nH]1`, the Potency entry is “inactive”. To `COc1ccccc1N(CC(=O)Nc1c(C)n(C)n(-c2ccccc2)c1=O)S(=O)(=O)c1ccccc1` belongs “inactive”.

On to `Cc1cc(N/N=C\c2ccc(Br)cc2)nc(-n2nc(C)cc2C)n1`, for which the Potency was 18.4 µM (active). The result for `O=C(O)C(=Cc1ccccc1[N+](=O)[O-])c1ccccc1` reads “inactive”; that for `O=C(NCCN1CCOCC1)c1ccc2c(c1)ncn2C1CCCC1`, “inactive”.

In the case of `COc1ccc(OC)c2c(N)c(C#N)c(C(F)(F)C(F)(F)F)nc12`, the Potency entry was “inactive”.

In the case of `O=C(N/N=C/c1sc(N2CCCCC2)nc1-c1cccs1)c1cccnc1`, the Potency was 0.461 µM (active). The result for `Cc1cc(NC(C)C)n2c(nc3ccccc32)c1C#N` reads “inactive”. To `CS(=O)(=O)c1ccc(C(=O)NNC(=O)c2cccs2)cc1` belongs “inactive”; to `Cc1ccc(N/C=C/C(=O)c2ccccc2)cc1C`, “inactive”. As to `O=C1COc2ccc(C(=O)COC(=O)CCOc3ccccc3)cc2N1`, the Potency entry is “inactive”. In the case of `CC(NC(=O)c1ccccc1)C(=O)OCC(=O)Nc1cccc(S(=O)(=O)N2CCCC2)c1` (configuration not stated), the Potency result is “inactive”.

As to `Cc1ccc(S(=O)(=O)N2CCN(C(=O)COC(=O)/C=C/c3cccc(Cl)c3)CC2)c(C)c1`, the Potency entry was “inactive”. To `CCCCCCCCNS(=O)(=O)CCNC1CCCCC1` belongs “inactive”.

With `NC(=O)c1c(Nc2nc3c(F)cccc3s2)sc2c1CCCC2`, the Potency is 20.6 µM (active).

For `O=C(CCc1ccccc1Cl)Nc1ccc(S(=O)(=O)Nc2nccs2)cc1`, the Potency result was “inactive”. Consider `O=C(Cn1nnc(-c2ccccc2)n1)NC(=O)NC1CCCC1`, for which the Potency result is “inactive”.

Take `CC(C)Sc1nnc([C@H](Cc2ccccc2)NC(=O)OC(C)(C)C)o1`: the Potency result was “inactive”.

Turning to `S=c1[nH]nc(-c2ccncc2)n1/N=C/c1ccccc1Cl`, the Potency entry is “inactive”. As for `Cc1cccn2c(=O)c3cc(C#N)c(=NC(=O)c4cccnc4)n(CC4CCCO4)c3nc12` (configuration not stated), the Potency was 13 µM (active). `Cc1ccc(NC(=O)C/C(N)=N/O)cc1Cl`: the Potency result is “inactive”. The result for `Cc1cccc2cc3c(N)c(C(=O)N4CCCc5ccccc54)sc3nc12` reads 1.3 µM (active). To `Cc1ccc(C2CC(=O)NC(SCC(=O)OCc3ccccc3)=C2C#N)o1` (configuration not stated) belongs 20.6 µM (active); to `OC(c1nc2ccccc2[nH]1)C(O)C(O)C(O)c1nc2ccccc2[nH]1` (configuration not stated), “inactive”. The result for `O=C(CC(Cc1ccccc1)C(=O)O)NCCc1ccc2c(c1)OCO2` (configuration not stated) reads “inactive”; that for `COc1ccc(S(=O)(=O)N2CCCCC2)cc1NC(=O)COc1ccccc1`, “inactive”; that for `Cc1cccc(OCC(=O)NC(=S)Nc2ccccc2N2CCOCC2)c1`, “inactive”.

Take `C/C(=N/OC(=O)c1c(-c2c(F)cccc2Cl)noc1C)c1cnccn1`: the Potency result is “inactive”.

Regarding `O=C(Nc1ccc(S(=O)(=O)N2CCOCC2)cc1)C1CCN(S(=O)(=O)c2ccc(Cl)cc2)CC1`, the Potency result is “inactive”.

Turning to `C=CCSc1nc2ccccc2[nH]1`, the Potency entry was “inactive”. To `O=C(CC1NCCNC1=O)Nc1ccc(Oc2ccccc2)cc1` (configuration not stated) belongs “inactive”; to `CC(C)(C)S(=O)(=O)N1Cc2cc(CO)cc(CCO)c2[C@H]1CCO`, “inactive”; to `CC(C)(C)OC(=O)C[C@@H]1C/C=C\C[C@@H](CC(=O)N[C@@H](CO)Cc2ccccc2)C(=O)N2CCC[C@H]2COC1=O`, “inactive”. Turning to `Cc1ccc(S(=O)(=O)N2CCN(C(=O)COC(=O)CNC(=O)c3ccc(C(C)(C)C)cc3)CC2)c(C)c1`, the Potency entry was “inactive”. The result for `O=C(CCc1nc(-c2ccccc2)no1)Nc1cccc(C(=O)NC2CC2)c1` reads “inactive”. The result for `O=C1C=CN2CCCC2CC1` (configuration not stated) reads “inactive”. The result for `Cc1ccc(CNC(=O)COC(=O)C2CCC2)cc1` reads “inactive”; that for `Cc1cccc(C)c1NC(=O)C(Cl)C(=O)c1ccccc1` (configuration not stated), 18.4 µM (active).

As for `CCCCOC(=O)Cn1c(=O)n(CC(=O)OCCCC)c2cc(C)ccc21`, the Potency entry is “inactive”. The result for `Cc1cc(NC(=O)CSc2nc3ccccc3n2CC(C)C)no1` reads “inactive”; that for `COc1cccc(/C=N/Nc2ncc(C(F)(F)F)cc2Cl)c1O`, 1.46 µM (active); that for `CNN/C(N=Cc1ccc([N+](=O)[O-])s1)=N\S(=O)(=O)c1cc(C)c(Cl)cc1SCc1ccccc1`, “inactive”. For the compound `O=C(CCl)Nc1ccc(Sc2ccc(NC(=O)CCl)cc2)cc1`, the Potency was 6.51 µM (active).

Consider `COc1cc(C2CC(=O)Oc3cc(OC)c(OC)c(OC)c32)cc(OC)c1OC` (configuration not stated), for which the Potency result is “inactive”. In the case of `CSCCC(NC(=O)c1ccccc1)C(=O)N1CCCCCCC1` (configuration not stated), the Potency result was “inactive”.

Turning to `COc1ccc2c(c1)C(=O)CC(c1ccccc1)O2` (configuration not stated), the Potency result was “inactive”.
